Values joined by “and” are separate entries in the source; they are usually repeats but may differ in a detail not shown here. Equal entries are not always repeated. About 2,000 (36%) of roughly 5,500 compounds were called active. Not shown: some 18% with an inconclusive outcome. Rule as the data show it: active = normalized growth mostly below about 0.91 (no sharp cut-off); inconclusive = no clear call, values can overlap the other calls; inactive = mostly above about 0.92. Some of the results follow.
Test: chemical genetic growth profiling, strain panel (AID 1159580);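 also: tested at 20 µM; growth read once vehicle control cultures reached saturation at 30 °C; 1 = growth at the plate median or of vehicle wells; lower values mean less growth of the strain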
Details: S. cerevisiae deletion strains, growth OD

Measured: normalized growth

NCC[C@@H](O)C(=O)N[C@@H]1C[C@H](N)[C@@H](O[C@H]2O[C@H](CN)[C@@H](O)[C@H](O)[C@H]2O)[C@H](O)[C@H]1O[C@H]1O[C@H](CO)[C@@H](O)[C@H](N)C1O (stereo partly specified)
inactive: locus YAL013W, strain DEP1, active compounds read low 0.974 | locus YAL021C, strain ccr4, active compounds read low 1.02 | locus YAL026C, strain drs2, active compounds read low 1.02 | locus YAL030W, strain snc1, active compounds read low 1.04 | locus YBL061C, strain skt5, active compounds read low 1.03 | locus YBR009C, strain hhf1, active compounds read low 1.03 | locus YBR021W, strain FUR4, active compounds read low 0.96 | locus YBR023C, strain chs3, active compounds read low 1.04 | locus YBR171W, strain sec66, active compounds read low 1.04 | locus YBR229C, strain ROT2, active compounds read low 0.999 | locus YBR231C, strain swc5, active compounds read low 1.04 | locus YBR279W, strain paf1, active compounds read low 1.03 | locus YCL011C, strain gbp2, active compounds read low 1.03 | locus YCL016C, strain dcc1, active compounds read low 1.04 | locus YCL029C, strain bik1, active compounds read low 1.02 | locus YCL061C, strain MRC1, active compounds read low 1.02 | locus YCL069W, strain vba3, active compounds read low 1.04 | locus YCR088W, strain abp1, active compounds read low 1.03 | locus YDL005C, strain med2, active compounds read low 1.04 | locus YDL035C, strain GPR1, active compounds read low 0.986 | locus YDL040C, strain nat1, active compounds read low 1.04 | locus YDL074C, strain BRE1, active compounds read low 0.983 | locus YDL101C, strain DUN1, active compounds read low 0.999 | locus YDL185W, strain tfp1, active compounds read low 1.02 | locus YDL192W, strain arf1, active compounds read low 1.01 | locus YDR001C, strain nth1, active compounds read low 1.02 | locus YDR069C, strain doa4, active compounds read low 1.03 | locus YDR101C, strain arx1, active compounds read low 0.998 | locus YDR137W, strain rgp1, active compounds read low 1.04 | locus YDR159W, strain sac3, active compounds read low 1.05 | locus YDR162C, strain NBP2, active compounds read low 1.01 | locus YDR195W, strain ref2 1.08 | locus YDR297W, strain sur2, active compounds read low 1.03 | locus YDR318W, strain mcm21, active compounds read low 1.01 | locus YDR334W, strain swr1, active compounds read low 1.01 | locus YDR335W, strain msn5, active compounds read low 1.04 | locus YDR388W, active compounds read low 1.01 | locus YDR392W, strain spt3, active compounds read low 1.06 | locus YDR502C, strain sam2, active compounds read low 1.01 | locus YEL003W, strain gim4, active compounds read low 1.03 | locus YEL037C, strain rad23, active compounds read low 1.03 | locus YEL061C, strain CIN8 (second series), active compounds read low 1.04 | locus YEL061C, strain CIN8, active compounds read low 1 | locus YER015W, strain faa2, active compounds read low 1.03 | locus YER016W, strain bim1, active compounds read low 1 | locus YER110C, active compounds read low 1.03 | locus YER111C, strain swi4, active compounds read low 1.03 | locus YER155C, strain BEM2 (second series), active compounds read low 1.02 | locus YER155C, strain BEM2, active compounds read low 1.01 | locus YER167W, strain BCK2, active compounds read low 0.986 | locus YFR010W, strain ubp6, active compounds read low 1.05 | locus YGL078C, strain dbp3, active compounds read low 1 | locus YGL086W, strain mad1, active compounds read low 1 | locus YGL167C, strain pmr1, active compounds read low 1.03 | locus YGL173C, strain kem1, active compounds read low 1.04 | locus YGL227W, strain vid30, active compounds read low 1.05 | locus YGL240W, strain doc1, active compounds read low 1.01 | locus YGL248W, strain PDE1, active compounds read low 0.999 | locus YGL253W, strain hxk2, active compounds read low 1.02 | locus YGR078C, strain PAC10, active compounds read low 0.997 | locus YGR135W, strain pre9, active compounds read low 0.988 | locus YGR252W, strain gcn5, active compounds read low 0.944 | locus YHR013C, strain ard1, active compounds read low 1.04 | locus YHR027C, strain rpn1, active compounds read low 1.03 | locus YHR030C, strain SLT2, active compounds read low 1.01 and 1.02 | locus YHR079C, strain IRE1 (second series), active compounds read low 1.02 | locus YHR079C, strain IRE1, active compounds read low 1.03 | locus YHR094C, strain hxt1, active compounds read low 1.03 | locus YHR129C, strain ARP1, active compounds read low 1.01 | locus YHR142W, strain chs7, active compounds read low 1.06 | locus YHR200W, strain rpn10, active compounds read low 1.02 | locus YIL066C, strain RNR3, active compounds read low 1 | locus YIL073C, strain SPO22, active compounds read low 1.19 | locus YIL125W, strain kgd1, active compounds read low 1.01 | locus YIR030C, strain dcg1, active compounds read low 1.03 | locus YJL092W, strain hpr5, active compounds read low 1.03 | locus YJL095W, strain BCK1 (second series), active compounds read low 1 | locus YJL095W, strain BCK1, active compounds read low 0.999 and 1.02 | locus YJL115W, strain asf1, active compounds read low 1.04 | locus YJL129C, strain trk1, active compounds read low 1.07 | locus YJL134W, strain LCB3, active compounds read low 1.01 | locus YJL154C, strain vps35, active compounds read low 1.03 | locus YJL164C, strain tpk1, active compounds read low 1.01 | locus YJL166W, strain qcr8, active compounds read low 1.03 | locus YJL168C, strain set2, active compounds read low 1.01 | locus YJL187C, strain SWE1 (second series), active compounds read low 0.999 | locus YJL187C, strain SWE1, active compounds read low 1.03 | locus YJR043C, strain POL32, active compounds read low 0.983 | locus YJR066W, strain TOR1, active compounds read low 0.975 | locus YJR075W, strain HOC1, active compounds read low 0.995 | locus YKL009W, strain mrt4, active compounds read low 1.02 | locus YKL068W, active compounds read low 1.01 | locus YKL085W, strain MDH1 (second series), active compounds read low 1.01 | locus YKL085W, strain MDH1, active compounds read low 1.01 | locus YKL160W, strain elf1, active compounds read low 1.01 | locus YKR001C, strain vps1, active compounds read low 1.01 | locus YKR026C, strain gcn3, active compounds read low 1.07 | locus YKR091W, strain srl3, active compounds read low 1.01 | locus YLL001W, strain dnm1, active compounds read low 1.02 | locus YLL026W, active compounds read low 1.01 | locus YLL041C, strain sdh2, active compounds read low 1.03 | locus YLR027C, strain aat2, active compounds read low 1.02 | locus YLR039C, strain RIC1, active compounds read low 1.04 | locus YLR058C, strain SHM2, active compounds read low 1.01 | locus YLR102C, strain apc9, active compounds read low 1.01 | locus YLR113W, strain HOG1, active compounds read low 1.03 | locus YLR221C, strain rsa3, active compounds read low 1.01 | locus YLR258W, strain gsy2, active compounds read low 1.02 | locus YLR262C, strain YPT6 (second series), active compounds read low 1.03 | locus YLR262C, strain YPT6, active compounds read low 1.04 | locus YLR268W, strain sec22, active compounds read low 1.04 | locus YLR320W, strain mms22, active compounds read low 1.03 | locus YLR330W, strain CHS5, active compounds read low 1.01 | locus YLR342W, strain FKS1 (second series), active compounds read low 0.966 | locus YLR342W, strain FKS1, active compounds read low 1.03 | locus YLR357W, strain rsc2, active compounds read low 1.09 | locus YLR370C, strain arc18, active compounds read low 1.03 | locus YLR371W, strain rom2, active compounds read low 1.01 | locus YLR384C, strain iki3, active compounds read low 1.03 | locus YLR418C, strain cdc73, active compounds read low 1.01 | locus YML016C, strain PPZ1, active compounds read low 1.01 | locus YML032C, strain rad52, active compounds read low 1.01 | locus YML120C, strain ndi1, active compounds read low 1.02 | locus YML124C, strain tub3, active compounds read low 1.01 | locus YMR058W, strain fet3, active compounds read low 1.04 | locus YMR078C, strain ctf18, active compounds read low 1.02 | locus YMR125W, strain sto1, active compounds read low 1.06 | locus YMR129W, active compounds read low 1.03 | locus YMR205C, strain PFK2, active compounds read low 1.05 | locus YMR223W, strain ubp8, active compounds read low 1.01 | locus YMR231W, strain pep5, active compounds read low 1.03 | locus YMR263W, strain SAP30, active compounds read low 1 | locus YMR307W, strain GAS1, active compounds read low 0.921 | locus YNL067W, strain RPL9B, active compounds read low 0.992 | locus YNL071W, strain lat1, active compounds read low 1.02 | locus YNL153C, strain GIM3, active compounds read low 0.996 | locus YNL183C, strain NPR1, active compounds read low 0.952 | locus YNL209W, strain ssb2, active compounds read low 1.02 | locus YNL233W, strain BNI4, active compounds read low 1.02 | locus YNL248C, strain rpa49, active compounds read low 0.984 | locus YNL250W, strain rad50, active compounds read low 1.01 | locus YNL271C, strain bni1, active compounds read low 1.02 | locus YNL298W, strain CLA4, active compounds read low 1.02 | locus YNL307C, strain MCK1, active compounds read low 1.02 | locus YNL322C, strain KRE1 (second series), active compounds read low 1.04 | locus YNL322C, strain KRE1, active compounds read low 1.01 | locus YNR049C, strain mso1, active compounds read low 1.03 | locus YNR052C, strain pop2, active compounds read low 1.02 | locus YOL006C, strain TOP1, active compounds read low 0.932 | locus YOL012C, strain htz1 0.906 | locus YOL147C, strain pex11, active compounds read low 1.02 | locus YOR001W, strain rrp6, active compounds read low 1.05 | locus YOR061W, strain CKA2, active compounds read low 1.01 | locus YOR069W, strain VPS5, active compounds read low 1.01 | locus YOR070C, strain gyp1, active compounds read low 1.03 | locus YOR080W, strain dia2, active compounds read low 1.05 | locus YOR083W, strain WHI5, active compounds read low 1.02 | locus YOR106W, strain vam3, active compounds read low 1.04 | locus YOR136W, strain idh2, active compounds read low 1.02 | locus YOR144C, strain elg1, active compounds read low 1.02 | locus YOR184W, strain ser1, active compounds read low 1.03 | locus YOR231W, strain MKK1, active compounds read low 1 | locus YOR265W, strain rbl2, active compounds read low 1.04 | locus YOR270C, strain vph1, active compounds read low 1.05 | locus YOR290C, strain snf2, active compounds read low 1.04 | locus YOR316C, strain cot1, active compounds read low 1.02 | locus YPL051W, strain arl3, active compounds read low 1.02 | locus YPL078C, strain atp4, active compounds read low 1.03 | locus YPL106C, strain sse1, active compounds read low 1.07 | locus YPL240C, strain hsp82, active compounds read low 1.02 | locus YPL256C, strain CLN2, active compounds read low 1.04 | locus YPR119W, strain clb2, active compounds read low 1.01 | locus YPR141C, strain kar3, active compounds read low 1.01 | locus YPR163C, strain tif3, active compounds read low 1.02 | locus YPR167C, strain met16, active compounds read low 1.02 | strain wtn01, active compounds read low 1.01

Reference: PubChem BioAssay AID1159580 (chemical genetic matrix, 2015)
